Laboratory results from PubChem BioAssay AID651919 (Sanford-Burnham Center for Chemical Genomics, 2012).
Values joined by “and” are separate entries in the source; they are usually repeats but may differ in a detail not shown here. Equal entries are not always repeated.

Biological target: C-X-C chemokine receptor type 5 (Homo sapiens) (UniProt P32302)
Experiment: antagonism of CXCR6 versus CXCR5 signaling – cell-based, CHO-K1 PathHunter beta-arrestin, luminescence, set 4, selectivity assay for CXCR6 antagonist project, profiling panel (AID 651919)
Settings: run 1, at 79 µM (top of the series)

Going from `COc1ccccc1NC(=O)CN1C2CCCC1CC(NC(=O)c1cc(OC)c(OC)c(OC)c1)C2` (stereo not given) to `COc1cc(C(=O)NC2CC3CCCC(C2)N3CC(=O)Nc2ccc(F)cc2)cc(OC)c1OC` (stereo not given), the inhibition falls from 10.1% to 1.06%.

First: COc1ccc(C(=O)NC2CC3CCCC(C2)N3CC(=O)Nc2ccc(C)cc2)cc1 (stereo not given)
Second: COc1ccc(C(=O)NC2CC3CCCC(C2)N3CC(=O)Nc2ccc(Cl)cc2)cc1 (stereo not given)
The inhibition of the first is lower: 22.2% for the first, 34.5% for the second.

Compared with `Cc1ccc(NC(=O)CN2C3CCCC2CC(NC(=O)c2ccc4c(c2)OCO4)C3)cc1` (stereo not given), `O=C(CN1C2CCCC1CC(NC(=O)c1ccc3c(c1)OCO3)C2)Nc1ccc(Cl)cc1` (stereo not given) is higher in inhibition: 42% for the first, 44.8% for the second.

Going from `COc1ccc(C(=O)NC2CC3CCCC(C2)N3CC(=O)Nc2ccccc2)cc1` (stereo not given) to `COc1cc(OC)cc(C(=O)NC2CC3CCCC(C2)N3CC(=O)Nc2ccccc2)c1` (stereo not given), the inhibition rises from 3.68% to 37.4%.

First: COc1cc(OC)cc(C(=O)NC2CC3CCCC(C2)N3CC(=O)Nc2ccc(C)cc2)c1 (stereo not given)
Second: COc1cc(OC)cc(C(=O)NC2CC3CCCC(C2)N3CC(=O)Nc2ccc(Cl)cc2)c1 (stereo not given)
The inhibition of the first is lower: 8.41% for the first, 22.6% for the second.

Going from `O=C(CN1C2CCCC1CC(NC(=O)c1ccc3c(c1)OCO3)C2)Nc1ccc(F)cc1` (stereo not given) to `COc1ccc(NC(=O)CN2C3CCCC2CC(NC(=O)c2ccc(OC)c(OC)c2)C3)cc1` (stereo not given), the inhibition falls from 6.87% to -3.99%.

Going from `COc1cc(C(=O)NC2CC3CCCC(C2)N3CC(=O)Nc2ccc(Cl)cc2)cc(OC)c1OC` (stereo not given) to `COc1ccc(CN2C3CCCC2CC(NC(=O)c2cc(OC)c(OC)c(OC)c2)C3)cc1` (stereo not given), the inhibition rises from -11.9% to 37%.

`COc1cc(C(=O)NC2CC3CCCC(C2)N3CC(=O)Nc2ccccc2)cc(OC)c1OC` (stereo not given) was tested, and the inhibition was 8.6% and 15.6%.
